AC50 and outcome data for 13 compounds are collected here from PubChem BioAssay AID2284344 (EPA ToxCast).

Inconclusive results are not listed. The source made the active and inactive calls. The calls were made as follows: active = hit-call score of the fitted dose curve at least 0.9, where 1 is the maximum; inconclusive = response in the unintended direction; inactive = score below 0.9.

As usually defined, the AC50 is the concentration at which the activity in the assay is half-maximal.

The test system of this assay is frog Peroxisome Proliferator-activated Receptor-alpha (PPARa), gene 398843. Put plainly: ATG_frPPARa_EcoTox2: Attagene TRANS-FACTORIAL EcoTox-2 HepG2 Assay for frog Peroxisome Proliferator-activated Receptor-alpha (PPARa). The procedure:
ATG_EcoTox2 is a cell-based, multiplexed assay created by modifying the existing Attagene TRANS-FACTORIAL system to include a panel of nuclear receptors from some or all the following species: human (Homo sapiens), african clawed frog (Xenopus laevis), rainbow trout (Oncorhynchus mykiss), japanese medaka (Oryzias latipes), and zebrafish (Danio rerio). The ECOTOX2-FACTORIAL format uses HepG2, a human liver cell line, with measurements taken at 24 hours after chemical dosing in a 24-well plate. ATG_frPPARa_EcoTox2 is one of 29 assay components calculated in the ATG_EcoTox2 assay. It is designed to make measurements of mRNA induction, a form of inducible reporter, as detected with fluorescence intensity signals by Reverse transcription polymerase chain reaction (RT-PCR) and Capillary electrophoresis technology.The assay endpoint ATG_frPPARa_EcoTox2 was analyzed in the positive analysis fitting direction relative to DMSO as the negative control and baseline of activity. Using a type of inducible reporter, measures of mRNA for gain-of-signal activity can be used to understand the reporter gene at the transcription factor-level as they relate to the gene PPARa. Furthermore, this assay endpoint can be referred to as a primary readout, because this assay has produced multiple assay endpoints where this one serves a reporter gene function. To generalize the intended target to other relatable targets, this assay endpoint is annotated to the nuclear receptor intended target family, where the subfamily is non-steroidal.
Human liver HepG2 cells are transiently transfected with multiple reporter transcription units (MRTUs) in 6-well plates using FuGene 6 reagent (Roche; 3 ml FuGene/1 mg DNA). The MRTU constructs are regulated by a cis-regulating element (promoter). Each RTU expresses a GAL4-UAS that regulates the transcription of a nearby target reporter gene sequence. A major difference between the CIS and TRANS system is that in CIS activities of endogenous TFs are measured, whereas the TRANS assay evaluates changes in activities of exogenous, chimeric NR-Gal4 proteins. […] At the end of 24 hour incubation, total RNA was isolated using TriZol reagent (Invitrogen). The isolated RNA is then reverse-transcribed using oligo(dT) primer and Mo-MLV reverse transcriptase (Invitrogen) with DNAse I (Ambion) treatment for 30 min. The one-tenth of the produced cDNA was amplified by PCR using Taq DNA polymerase (Invitrogen) and two reporter sequence-specific primers. The PCR products were fluorescently labeled by primer extension with 6-arboxyfluorescein (6-FAM) 5'-labeled reporter sequence-specific primer (2 min at 95 C, 20 s at 68 C and 10 min at 72 C) and these products were digested with 5U of HpaI (New England Biolabs) for 2h at 37 C. The fragments were purified using Qiaquick PCR columns (Qiagen), analyzed on an ABI 3130xL genetic analyzer (Applied Biosystems) with peak positions identified by using a set of X-rhodamine (ROX)-labeled MapMarker1000 molecular weight standards (BioVentures). The raw capillary electrophoresis data was processed using Attagraph software (Attagene).
Consider `Cc1nc(-c2ccc(C(F)(F)F)cc2)sc1C(=O)NCc1ccc(OC(C)(C)C(=O)O)cc1`, for which the AC50 is 0.0823 µM (active).
On the same count and under the same terms, the same measure for `CC(C)(Oc1ccc(CCNC(=O)c2ccc(Cl)cc2)cc1)C(=O)O`: 23.6 µM (active); for `CC(C)(Oc1ccc(C2CC2(Cl)Cl)cc1)C(=O)O` (stereo not drawn): 113 µM (active).
For the compound `CC(C)(Oc1ccc(Cl)cc1)C(=O)O`, the compound was classed as inactive.
As to `Cc1ccc(C)c(OCCCC(C)(C)C(=O)O)c1`, the AC50 is 50 µM (active).
Take `C=C(c1ccc(C(=O)O)cc1)c1cc2c(cc1C)C(C)(C)CCC2(C)C`: the outcome was inactive.
Turning to `CC(c1cc2ccccc2s1)N(O)C(N)=O` (stereo not drawn), the compound was classed as inactive.
Turning to `Cc1cccc(Nc2cc(Cl)nc(SCC(=O)O)n2)c1C`, the AC50 is 11.9 µM (active).
Turning to `C[C@@H]1C[C@H]2[C@@H]3CCC4=CC(=O)C=C[C@]4(C)[C@@]3(F)[C@@H](O)C[C@]2(C)[C@@]1(O)C(=O)COP(=O)(O)O`, the result was inactive.
Same read-out and setting: in the case of `C[C@]12C=CC(=O)C=C1CC[C@@H]1[C@@H]2C(=O)C[C@@]2(C)[C@H]1CC[C@]2(O)C(=O)CO` it was “inactive”; in that of `Cc1c(C)c2c(c(C)c1O)CCC(C)(COc1ccc(CC3SC(=O)NC3=O)cc1)O2` (stereo not drawn), “inactive”; in that of `CC(C)OC(=O)C(C)(C)Oc1ccc(C(=O)c2ccc(Cl)cc2)cc1`, “inactive”.
With `CN(CCOc1ccc(CC2SC(=O)NC2=O)cc1)c1ccccn1` (stereo not drawn), the AC50 was 8.4 µM (active).
